Measured values: PubChem BioAssay
Calls of active or inactive are those of the source.

Assay: cell viability in Huh7 cells, primary screen, cytotoxicity control for HCV replication inhibitor project, CellTiter-Glo luminescence, basal, 48 h (AID 1143);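 also: Huh7 hepatoma cells carrying a hepatitis C replication reporter with no stimulus; test concentration not given here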
Settings: Huh7 HCV replicon, higher = more signal, called active from +8 up or from −8 down

| Compound | z-score |
| --- | --- |
| O=C1C2C=CC(C(O)C3CCCCC3)N(Nc3ccc([N+](=O)[O-])cc3)C2C(=O)N1c1ccccc1 (stereo not given) | -0.415 (inactive) |
| C=CCNC(=O)[C@H]1[C@@H]2C(=O)O[C@@H](c3ccccc3)[C@@H](c3ccccc3)N2[C@@H](c2ccc(OCCO)cc2)[C@]12C(=O)N(C(=O)OCCOC)c1ccccc12 | -2.05 (inactive) |
| O=C1C2C=CC(C(O)c3c(F)cccc3Cl)N(Nc3ccccc3)C2C(=O)N1c1ccccc1 (stereo not given) | -0.165 (inactive) |
| CC(C)c1ccc(NN2C(C(O)c3cc(C(F)(F)F)cc(C(F)(F)F)c3)C=CC3C(=O)N(c4ccccc4)C(=O)C32)cc1 (stereo not given) | -2.86 (inactive) |
| [N-]=[N+]=NCc1ccccc1C[C@]1(C(=O)O)N=C(c2ccc(OCCCO)cc2)O[C@H]1c1ccccc1N=[N+]=[N-] | -2.37 (inactive) |
| O=C1O[C@H](c2ccccc2)[C@H](c2ccccc2)N2[C@H]1[C@@H](C(=O)NC[C@H](O)c1ccccc1)[C@]1(C(=O)Nc3ccccc31)[C@H]2c1ccc(OCCO)cc1 | -2.93 (inactive) |
| COC(=O)[C@@]1(Cc2ccc(F)cc2)[C@H]2c3cc(C(=O)N4CCCC4)n(Cc4ccc(C)o4)c3C[C@H]2CN1C(=O)c1ccccc1 | -2.77 (inactive) |
| COc1ccc([Si](C)(C)[C@H]2[C@H](CCn3cc([C@H](O)c4ccccc4)nn3)O[C@@]3(C(=O)N(Cc4cccc(N5CCOC5=O)c4)c4ccccc43)[C@@H]2C)cc1 | -1.78 (inactive) |
| COc1ccc(CCNC(=O)[C@@]2(C)c3ccccc3C(=O)N(Cc3cc(F)cc(C(F)(F)F)c3)[C@H]2c2ccc(CO)cc2)cc1 | -4.52 (inactive) |
| O=C1O[C@@H](c2ccccc2)[C@@H](c2ccccc2)N2[C@@H](c3ccc(OCCO)cc3)[C@]3(C(=O)Nc4ccccc43)[C@@H](C(=O)NC[C@H](O)c3ccccc3)[C@H]12 | -1.19 (inactive) |
| C=C(/C(=C/C[C@@H](OC(C)=O)c1ccc(OCCO)cc1)c1cnc2ccccc2c1)C(C)C | -1.07 (inactive) |
| O=C1OCC=C[C@H]2OC34C=CCN(CCN5CCOCC5)C(=O)[C@H]3N(CCCO)C(=O)[C@@H]4[C@@H]12 (stereo not given in full) | -2.3 (inactive) |
| C=CC[C@]1(C(=O)NCCCOC)N=C(c2ccc(OCCCO)cc2)O[C@H]1c1ccccc1N=[N+]=[N-] | -2.57 (inactive) |
| COCC(=C=CC[C@H](O)c1ccccc1OCCO)C[C@H](O)c1cc(Cl)cc(Cl)c1O | -8.22 (active) |
| COC(=O)c1c(CC[C@@H](CO)NC(=O)N2CCC[C@H]2Cn2cc(-c3ccccn3)nn2)oc(C(C)=O)c1C(=O)OC | -1.44 (inactive) |
| C=CCN(Cc1ccccc1)C(=O)C(c1cccs1)N(CCOCCO)C(=O)/C=C\C(=O)O (stereo not given) | -0.247 (inactive) |
| CCN(CC)c1ccc(N2CC=CC34O[C@@H]5/C=C\CCCOC(=O)C5[C@H]3C(=O)N(CCO)[C@@H]4C2=O)cc1 (stereo not given in full) | -0.117 (inactive) |
| C=CC[C@@]1(C(N)=O)N=C(c2ccc(OCCCO)cc2)O[C@@H]1c1ccccc1CN=[N+]=[N-] | -3.34 (inactive) |
| O=C1c2ccccc2[C@](Cc2ccccc2I)(C(=O)NC2CC2)[C@H](c2ccc(CO)cc2)N1C1CCCCC1 | -3.43 (inactive) |
| O=C(NCc1ccccc1)[C@@]1(CCS(=O)(=O)c2ccccc2)N=C(c2ccc(OCCCO)cc2)O[C@H]1c1ccccc1 | -2.09 (inactive) |
| CCCCCN1CC=CC23O[C@@H]4/C=C\CCCOC(=O)C4[C@H]2C(=O)N(CCCO)[C@@H]3C1=O (stereo not given in full) | 0.37 (inactive) |
| C=CCNC(=O)[C@@H]1[C@H]2C(=O)O[C@H](c3ccccc3)[C@H](c3ccccc3)N2[C@H](c2ccccc2OCCO)[C@@]12C(=O)N(C(=O)OCCOC)c1ccc(C#CCNC(N)=O)cc12 | -0.952 (inactive) |
| COCCOC(=O)N1C(=O)[C@@]2(c3cc(C#CCCO)ccc31)[C@H](C(=O)N1CCN(c3ncccn3)CC1)[C@H]1C(=O)O[C@H](c3ccccc3)[C@H](c3ccccc3)N1[C@@H]2c1ccccc1OCCO | -2.42 (inactive) |
| COc1ccc(CCN2C(=O)[C@@]3(c4ccc([N+](=O)[O-])cc4)CC(=O)N(C4CCCCC4)[C@@H]3c3ccc(CO)cc32)cc1 | 0.443 (inactive) |
| CCOC(=O)C[C@H]1[C@H](OC(=O)c2ccc(C(=O)c3ccccc3)cc2)[C@@H](NC(=O)c2ccc(-c3ccccc3)cc2)c2cc(OCCCO)ccc2N1C(=O)c1ccccc1 | 0.294 (inactive) |
